About 83,000 compounds went through this panel and 20% of them were active in at least one assay; those are over-represented in the sample as a whole.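 Interpretation: 100, growth as untreated; towards 0, rising growth inhibition; 0, no net growth; 0 to -100, cell death. Compounds scoring below 10 were considered active.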 The source made the active and inactive calls.
What was measured:
Test in all cases: NCI-60 one-dose screen, 48 h (100 = growth as untreated, 0 = no growth, -100 = all killed)
Settings in all cases: 10 µM unless noted
HCT-15 colon = system: HCT-15 colon
HT29 colon = system: HT29 colon
SNB-75 CNS = system: SNB-75 CNS
SNB-19 CNS = system: SNB-19 CNS
U251 CNS = system: U251 CNS
PC-3 prostate = system: PC-3 prostate
SK-MEL-5 melanoma = system: SK-MEL-5 melanoma
UACC-62 melanoma = system: UACC-62 melanoma
LOX IMVI melanoma = system: LOX IMVI melanoma
SK-MEL-28 melanoma = system: SK-MEL-28 melanoma

Measured: growth

CC1(C)CC[C@]2(C(=O)N3CCNCC3)CC[C@]3(C)C(=CC[C@@H]4[C@@]5(C)CCC(=O)C(C)(C)[C@@H]5CC[C@]43C)[C@@H]2C1
inactive: HCT-15 colon 105% | HT29 colon 107% | SNB-75 CNS 91.6% | SNB-19 CNS 98% | U251 CNS 105% | PC-3 prostate 101% | SK-MEL-5 melanoma 102% | UACC-62 melanoma 98.9% | LOX IMVI melanoma 95.7%

CC[C@H](Nc1nc(C)nc(N)c1C#N)c1nc2cccc(NCc3ccc(C(=O)NO)cc3)c2c(=O)n1-c1ccccc1
inactive: HCT-15 colon 21% | HT29 colon 14.8% | SNB-19 CNS 17.6%
active: SNB-75 CNS 7.85% | U251 CNS 1.03% | PC-3 prostate 8.89% | SK-MEL-5 melanoma -20.4% | UACC-62 melanoma 4.19% | LOX IMVI melanoma -59.6%

COc1cc(CN2CCO[C@H](COc3cccc(F)c3)C2)ccc1Cl
inactive: HCT-15 colon 26.3% | HT29 colon 42.6% | SNB-75 CNS 45% | SNB-19 CNS 29.8% | U251 CNS 27.5% | PC-3 prostate 27.8% | SK-MEL-5 melanoma 37.7% | UACC-62 melanoma 44.7% | LOX IMVI melanoma 50.7%

COC(=O)/C=C/c1cc(OC(C)=O)c2c(c1)[C@@H](C(=O)OC)[C@H](c1ccc(OC(C)=O)c(OC(C)=O)c1)O2
inactive: HT29 colon 11.8% | SNB-19 CNS 34.6% | U251 CNS 18.1% | PC-3 prostate 14.3% | UACC-62 melanoma 33.6%
active: HCT-15 colon 8.71% | SNB-75 CNS -3.49% | SK-MEL-5 melanoma -42.4% | LOX IMVI melanoma 7.76%

CN1CCN(Cc2ccc(NC(=O)c3cncc(C#Cc4cnc5cccnn45)c3)cc2C(F)(F)F)CC1
inactive: UACC-62 melanoma 10%
active: HCT-15 colon 5.63% | HT29 colon 1.67% | SNB-75 CNS -68.8% | SNB-19 CNS 9.4% | U251 CNS 5.83% | PC-3 prostate 5.62% | SK-MEL-5 melanoma 1.22% | LOX IMVI melanoma -16.2%

O=C(/C=C/c1cccc([N+](=O)[O-])c1)c1ccc(Nc2nc(N3CCCCC3)nc(N3CCCCC3)n2)cc1
inactive: HCT-15 colon 87.6% | HT29 colon 88.6% | SNB-75 CNS 101% | SNB-19 CNS 100% | U251 CNS 95.2% | PC-3 prostate 89.3% | SK-MEL-5 melanoma 97.6% | UACC-62 melanoma 91% | LOX IMVI melanoma 92.9%

COc1cc2nccc(Oc3ccc(NC(=O)C4(C(=O)Nc5ccc(F)cc5)CC4)cc3)c2cc1O
inactive: HCT-15 colon 61.8% | HT29 colon 95.1% | SNB-75 CNS 34% | SNB-19 CNS 82% | U251 CNS 66% | PC-3 prostate 57.1% | SK-MEL-5 melanoma 66.4% | UACC-62 melanoma 34.8%

CC(=O)N(C)c1ccc(Nc2cc(C)[nH]c3ccc4ncnc4c23)cc1
inactive: HCT-15 colon 82.5% | HT29 colon 48% | SNB-75 CNS 55% | SNB-19 CNS 58.7% | U251 CNS 49.9% | PC-3 prostate 50.5% | SK-MEL-5 melanoma 51.4% | UACC-62 melanoma 62.7% | LOX IMVI melanoma 36.1%

COc1cc2nccc(Oc3ccc(NC(=O)C4(C(=O)Nc5ccc(F)cc5)CC4)cc3)c2cc1OC(=O)c1ccc(N)cc1
active: HT29 colon 1.03% | SNB-75 CNS -34.6% | U251 CNS 7.81% | LOX IMVI melanoma -51.4%
inactive: HCT-15 colon 25.9% | SNB-19 CNS 37.6% | PC-3 prostate 25.4% | SK-MEL-5 melanoma 34% | UACC-62 melanoma 40.1%

CN1CCN(Cc2ccc(NC(=O)c3ccc(C#N)c(C#Cc4cnc(N)c5ncccc45)c3)cc2C(F)(F)F)CC1
inactive: SNB-75 CNS 112% | SNB-19 CNS 115% | U251 CNS 55.6% | PC-3 prostate 81.1% | SK-MEL-5 melanoma 87% | UACC-62 melanoma 58.8%
active: HCT-15 colon 1.93% | HT29 colon 4.28%

COc1cccc2nc(Nc3cccc(NC(=O)c4cc(N5CCOCC5)cc(C(F)(F)F)c4)c3)ccc12
inactive: HCT-15 colon 48.2% | HT29 colon 43.4% | SNB-75 CNS 50.1% | SNB-19 CNS 74.6% | U251 CNS 50.6% | PC-3 prostate 36.8% | SK-MEL-5 melanoma 42.7% | UACC-62 melanoma 71.4% | LOX IMVI melanoma 56%

CNCc1cccc2c1OCCOCCOCCC(C)S(=O)(=O)c1ccc(cc1)-c1cnc(N)c(n1)C(=O)N2 (stereo not given)
inactive: HCT-15 colon 17.8% | HT29 colon 15.1% | SNB-75 CNS 10.5% | SNB-19 CNS 53.8% | U251 CNS 19.2% | PC-3 prostate 32.3% | SK-MEL-5 melanoma 78.8% | UACC-62 melanoma 60.6% | LOX IMVI melanoma 48.8%

COc1c(C(=O)/C=C/c2ccc(C)o2)c(O)cc2occc12
inactive: HCT-15 colon 35.9% | HT29 colon 65.2% | SNB-75 CNS 59.8% | SNB-19 CNS 76.5% | U251 CNS 75.4% | PC-3 prostate 72.2% | SK-MEL-5 melanoma 86.6% | UACC-62 melanoma 58.6% | LOX IMVI melanoma 71.2%

O=C(Cn1nncc1CN1C(=O)CSC1=O)Nc1ccc(F)cc1
inactive: HCT-15 colon 102% | HT29 colon 105% | SNB-75 CNS 85.9% | SNB-19 CNS 101% | U251 CNS 104% | PC-3 prostate 101% | SK-MEL-5 melanoma 99.5% | UACC-62 melanoma 93.5% | LOX IMVI melanoma 94.9%

O=c1[nH]c2ccccc2n2cc3cccnc3c12
inactive: HCT-15 colon 70.2% | HT29 colon 42.3% | SNB-75 CNS 86.2% | SNB-19 CNS 71% | U251 CNS 76.6% | PC-3 prostate 84.7% | SK-MEL-5 melanoma 73.2% | UACC-62 melanoma 53% | LOX IMVI melanoma 65.6% | SK-MEL-28 melanoma 107%

NC(=Nc1ccccc1)SCCCSC(N)=Nc1ccccc1
inactive: HCT-15 colon 82.4% | HT29 colon 93.9% | SNB-75 CNS 78.4% | SNB-19 CNS 95.8% | U251 CNS 95.6% | PC-3 prostate 74.7% | SK-MEL-5 melanoma 85.5% | UACC-62 melanoma 73.4% | LOX IMVI melanoma 86.7% | SK-MEL-28 melanoma 106%

COc1ccc2[nH]cc(/C=C3\C(=O)Nc4ccccc43)c2c1
inactive: HCT-15 colon 23.9% | HT29 colon 10.7% | SNB-19 CNS 73% | U251 CNS 38.8% | PC-3 prostate 45.3% | SK-MEL-5 melanoma 39.5% | UACC-62 melanoma 26% | LOX IMVI melanoma 21.1%
active: SNB-75 CNS 8.46%

COc1ccc(-c2nsc3c2NC(=O)CC3c2cccc(F)c2)cc1 (stereo not given)
inactive: HCT-15 colon 23% | HT29 colon 10.4% | SNB-75 CNS 68.5% | SNB-19 CNS 82.7% | U251 CNS 45.6% | PC-3 prostate 49.4% | SK-MEL-5 melanoma 32.5% | UACC-62 melanoma 48.5% | LOX IMVI melanoma 50.9% | SK-MEL-28 melanoma 65.4%

Oc1c(C(c2ccc(F)cc2)N2CCCCC2)ccc2cncnc12 (stereo not given)
active: SNB-75 CNS 7.45% | U251 CNS 1.52% | SK-MEL-5 melanoma -19.7% | UACC-62 melanoma -0.545% | LOX IMVI melanoma 7.17%
inactive: HCT-15 colon 26% | HT29 colon 13.5% | SNB-19 CNS 11.1% | PC-3 prostate 10.6%

COc1ccc([C@@H]2[C@@H](Oc3ccccc3)C(=O)N2c2cc(OC)c(OC)c(OC)c2)cc1F
active: HT29 colon -6.94% | U251 CNS 4.18% | SK-MEL-5 melanoma -15.1% | UACC-62 melanoma 0.0629%
inactive: HCT-15 colon 12.7% | SNB-75 CNS 61.4% | SNB-19 CNS 19.9% | PC-3 prostate 20.7% | LOX IMVI melanoma 14% | SK-MEL-28 melanoma 48.9%

c1ccc(C2=Nc3ccccc3SC2)cc1
inactive: HCT-15 colon 105% | HT29 colon 109% | SNB-75 CNS 77.6% | SNB-19 CNS 109% | U251 CNS 94.9% | PC-3 prostate 66.4% | SK-MEL-5 melanoma 105% | UACC-62 melanoma 96.7% | LOX IMVI melanoma 90.4% | SK-MEL-28 melanoma 109%

CCN(C)CCCOc1ccc(/C(=C(\C)Cc2cccc(OC)c2)c2ccc(OC(C)=O)cc2)cc1
inactive: HCT-15 colon 101% | HT29 colon 102% | SNB-75 CNS 81.7% | SNB-19 CNS 102% | U251 CNS 97.1% | PC-3 prostate 98.1% | SK-MEL-5 melanoma 99.1% | UACC-62 melanoma 98.4% | LOX IMVI melanoma 97.2%

O=C(OCc1ccc2c(Br)cc(Br)c(O)c2n1)c1cc2ccccc2[nH]1
inactive: SNB-19 CNS 45.6% | U251 CNS 22.7%
active: HCT-15 colon -66.7% | HT29 colon -82.5% | SNB-75 CNS -46.3% | PC-3 prostate -55.6% | SK-MEL-5 melanoma -47.5% | UACC-62 melanoma -83% | LOX IMVI melanoma -93.4%

Clc1cn2cc(-c3ccc(Cl)c(Cl)c3Cl)nc2s1
inactive: HCT-15 colon 93.9% | HT29 colon 112% | SNB-75 CNS 91.4% | SNB-19 CNS 99.8% | U251 CNS 102% | PC-3 prostate 99.9% | SK-MEL-5 melanoma 100% | UACC-62 melanoma 96.3% | LOX IMVI melanoma 99.3%

COc1cc2c(cc1C)NC(=O)/C2=C\c1c[nH]c2ccccc12
inactive: HCT-15 colon 58.4% | HT29 colon 35.4% | SNB-75 CNS 37.9% | SNB-19 CNS 84.7% | U251 CNS 61.5% | PC-3 prostate 53.3% | SK-MEL-5 melanoma 73.8% | UACC-62 melanoma 77.9% | LOX IMVI melanoma 44.9%

O=C1c2ccccc2C(=O)c2c1oc1ccc3ccccc3c21
inactive: HCT-15 colon 65% | HT29 colon 106% | SNB-75 CNS 93.3% | SNB-19 CNS 90% | U251 CNS 81.1% | PC-3 prostate 72.3% | SK-MEL-5 melanoma 17.3% | UACC-62 melanoma 84.2% | LOX IMVI melanoma 41.9%

CCOC(=O)C1=C(C)NC(SCc2nnc(-c3ccc(Cl)cc3)o2)=NC1c1ccc(Cl)cc1 (stereo not given)
inactive: HCT-15 colon 67.6% | HT29 colon 75.2% | SNB-75 CNS 73.7% | SNB-19 CNS 73% | U251 CNS 73.9% | PC-3 prostate 48.8% | SK-MEL-5 melanoma 40.9% | UACC-62 melanoma 49.9% | LOX IMVI melanoma 76.9% | SK-MEL-28 melanoma 79.8%

CC[C@H](Nc1nc(N)nc(C2CC2)c1C#N)c1nc2cccc(NCc3ccc(C(=O)NO)cc3)c2c(=O)n1-c1ccccc1
active: SNB-75 CNS -2.59% | SNB-19 CNS 7.25% | U251 CNS -4.25% | SK-MEL-5 melanoma -29.5% | UACC-62 melanoma -19% | LOX IMVI melanoma -89.2%
inactive: HCT-15 colon 19% | HT29 colon 13.4% | PC-3 prostate 10.1%

O=C1Cc2c([nH]c3ccc([N+](=O)[O-])cc23)-c2ccccc2N1
active: HCT-15 colon 5.02% | HT29 colon 4.95% | SNB-75 CNS -7.52% | U251 CNS 8.97% | PC-3 prostate 9.61% | SK-MEL-5 melanoma -47.2% | LOX IMVI melanoma 9.02%
inactive: SNB-19 CNS 20.8% | UACC-62 melanoma 11.4%

— PubChem BioAssay (NCI)
